# Only some compounds are listed: those with a hit (about 3.8% of all), similar ones and a draw of the others.
# ATXN viability: viability counter-screen for ATXN expression inhibitors; AID 651635; 400,000 tested, 0.49% active; Potency, µM (top dose mostly 56.7 µM), usual class: cytotoxic; S2 cells (HEK-293 line with an ATXN2-luciferase reporter) viability, CellTiter-Fluor protease fluorescence, 24 h; note: nearly all actives have a fitted effect of over 40% in size
# HT1080-NT tox: kills 2HG-producing HT-1080-NT fibrosarcoma cells; Potency, µM (top dose mostly 46.1 µM), without a hit: top-dose activity, negative = less viability, hits mostly cytotoxic; AID 686970; 360,000 tested, 1.6% active; HT-1080-NT fibrosarcoma viability, CellTiter-Glo ATP luminescence, 48 h;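 note: NT is the 2HG producing partner of a matched IDH1 knockdown line; 0% = DMSO-treated cells and -100% = media-only wells without cells; nearly all actives have a fitted effect of over 55% in size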
#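 HT-1080-NT; 750 cells/well; 5% FBS RPMI; 48 h compound, 37 degrees C; CellTiter-Glo luminescence; curve fitting and curve-class assignment.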
# HepG2 tox: HepG2 cytotoxicity, counter-screen for TGF-b inhibitors; AID 588856; HepG2 CAGA-GFP viability, ATP luminescence, 18 h; Potency, µM (top dose mostly 46.1 µM), inactives show at the top dose activity change, negative = cytotoxicity, hits mostly cytotoxic; 410,000 tested, 0.76% active
#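 CellTiter-Glo luminescence gave cytotoxicity after 18 hours at 37 degrees C. The cells were HepG2 CAGA-GFP in 1% FBS DMEM, stimulated with 500 pg/mL TGF-beta after compound addition. %Activity was normalised to no-cell wells (complete cell-killing) and DMSO (no toxicity), and curves were fitted and classified.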
# ATXN2 expr inh: reduces ATXN2 reporter expression in HEK-293 cells. HEK-293 ATXN2-luciferase reporter, luminescence, 24 h. Potency, µM (series often up to 57 µM), for inactives: at the highest dose activity change, negative = inhibition, actives largely listed as inhibitors. 360,000 tested, 0.72% active; note: % is set by controls: 0 for no effect and ±100 for the full control effect; nearly all actives have a fitted effect of over 55% in size
#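 qHTS (up to 57 uM final) was run with 24 h compound exposure of reporter cells at 37 °C. Each well was multiplexed: SteadyGlo luminescence measured ATXN2-luciferase expression after a fluorogenic Gly-Phe-AFC viability readout (25 uM final).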
# TGFb SMAD3 inh: inhibitors of TGF-b signaling | AID 588855 | HepG2 CAGA-GFP TGF-b/SMAD3 reporter, GFP fluorescence, 18 h; TGF-beta stimulated, 500 pg/mL final | 410,000 tested, 1.2% active | Potency, µM (top dose mostly 46.1 µM), inactives show top-dose activity, negative = inhibition, most hits filed as inhibitors; note: % is set by controls: 0 for no effect and ±100 for the full control effect; nearly all actives have a fitted effect of over 65% in size
#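 GFP signal (ex488/em500-530) from TGF-beta-stimulated HEPG2 CAGA-GFP cells, 500 pg/mL final, 18 h at 37 degrees C in DMEM plus 1% FBS, normalized to unstimulated and DMSO-stimulated controls.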
# HT1080 IDH1KD tx: kills HT-1080 cells with IDH1 knockdown; HT-1080 IDH1 knockdown viability, ATP luminescence, 48 h; Potency, µM (doses to about 46.1 µM), inactives show top-dose activity, negative = toxicity, hits mostly cytotoxic; AID 686971; 360,000 tested, 2% active;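 note: 0% = DMSO wells and -100% = cell-free medium wells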
#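 Viability of IDH1-knockdown HT-1080 fibrosarcoma cells was assessed by CellTiter-Glo after 48 h at 37 °C with titrated compound; concentration-effect curves were classified by fit quality and response size.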
# An asterisk follows results filed as active; i = inactive; ? = inconclusive; . = no result given; [ ] = another dose, or the depositor's remark. Calls come from the whole dose curve; as a rule, active = well fitted curve in the direction sought with a large enough effect; inconclusive = small, poorly fitted or top-dose-only effect, or another doubt; inactive = no such curve, though single readings can be large; an effect the other way counts as inactive or inconclusive. Potency is the fitted concentration of half-maximal effect.
SMILES,ATXN viability,HT1080-NT tox,HepG2 tox,ATXN2 expr inh,TGFb SMAD3 inh,HT1080 IDH1KD tx
O=C(Nc1nccs1)c1ccc(COc2ccccc2Br)o1,i,10µM*,-17%,3%,?,?
Cc1ccc2nc(SCC(=O)N/N=C/c3ccco3)cc(C)c2c1,i,0%,-18%,-5%,-21%,-14%
Cc1cc2ccccn2c1C(=O)c1ccc([N+](=O)[O-])o1,?,?,11µM*,?,11µM*,16µM*
C[C@@H](O[C@H]1OCCN(Cc2n[nH]c(=O)[nH]2)[C@@H]1c1ccc(F)cc1)c1cc(C(F)(F)F)cc(C(F)(F)F)c1,32µM*,.,.,?,.,.
CN(C)S(=O)(=O)c1ccc2nc(NC(=O)c3cccnc3)sc2c1,i,7%,-2%,4%,-4%,7%
CC(=O)c1cccc(CN2CCC(C(=O)Nc3ccc(-c4cccc(C)c4)cc3)CC2)c1,?,?,-107%,?,?,21µM*
O=C(NNC1=Nc2ccccc2SC1)c1ccc(F)cc1,i,-29%,-25%,-31%,-26%,?
Cc1nc(-c2ccc(S(=O)(=O)NCc3ccc(OC(C)C)cc3)cc2)co1,i,.,-24%,-12%,-6%,.
COc1ccc(C(=O)c2cc([N+](=O)[O-])ccc2N2CCOCC2)cc1,?,?,-23%,-6%,?,0.15µM*
Cc1cccc(COCC(Cc2ccccc2)N2CCN(C(=O)c3cccc(C)c3)CCC2=O)c1 (stereo unspecified),?,-6%,-30%,-29%,?,-8%
CCCOCCOC(=O)c1[nH]c2c(c1C)C(=O)CC(c1cc(OC)ccc1OC)C2 (stereo unspecified),?,5.8µM*,-1%,-19%,-13%,4.1µM*
CCCCCCc1cc2cc(S(=O)(=O)c3ccc(C)cc3)c(=O)oc2cc1O,.,0%,-42%,?,?,-18%
CN1CCN(Cn2cc(/C=C/C(=O)c3ccccc3)c3ccccc32)CC1,?,5%,-59%,151%,13µM*,0%
CC1=Nc2cc(C(=O)NCCCOC(C)C)ccc2Sc2ccccc21,i,?,1%,-8%,-16%,8.2µM*
Fc1ccccc1-n1ncc2c1ncn1nc(Cc3ccccc3)nc21,.,.,-3%,.,.,.
CCOc1ccc(N2C(=O)c3[nH]nc(-c4ccccc4)c3C2c2ccc(O)c(OC)c2)cc1 (stereo unspecified),?,.,-25%,?,?,.
Cc1ccc(Nc2nc(N)c([N+](=O)[O-])c(NCc3ccco3)n2)cc1C,?,-25%,-69%,-8%,16µM*,?
Cc1nn(-c2ccccc2)c(Cl)c1CN(C(=O)CCl)c1cccc2ccccc12,28µM*,4.1µM*,-113%,?,?,5.2µM*
COc1ccc(CN2c3c(Br)cccc3C(=O)CS2(=O)=O)cc1,i,23µM*,-34%,-26%,?,?
CN(C)c1ccc(/C=C/c2c([N+](=O)[O-])c(=O)n(C)c(=O)n2C)cc1,i,-3%,-21%,-13%,0%,-1%
O=C(Cn1ncc2c(Cl)cccc21)NCc1cccc(Br)c1,i,.,-35%,4%,?,.
CC(C)(C)CC(C)(C)NC(=O)CSCC(=O)Nc1ccc2ccccc2c1,i,16µM*,-100%,2%,?,-1%[9.24 µM]
C=CCN1C(=O)/C(=C\C=C2\N(C)c3ccccc3C2(C)C)SC1=S,?,14%,1%,1%,20%,3%
COc1cc(OC)c(C2=NOC(C(=O)NCc3cccnc3)C2)cc1Cl (stereo unspecified),i,?,-13%,.,3%,?
CC1(C)C(C=C(Cl)Cl)C1C(=O)Nc1ccc([N+](=O)[O-])cc1 (stereo unspecified),i,23µM*,-94%,?,?,?
SMILES,ATXN viability,HT1080-NT tox,HepG2 tox,ATXN2 expr inh,TGFb SMAD3 inh,HT1080 IDH1KD tx
CC(=O)C1(O)C(C)CC2C3CC=C4CC(O)CCC4(C)C3CCC21C (stereo unspecified),i,3%,11%,9%,9%,2%
CSc1nc(N)nc(SCCS(=O)(=O)c2ccc(Cl)cc2)c1C#N,?,?,0%,?,?,11µM*
Cc1ccc(CN(CC(O)COc2cccc3[nH]cc(C)c23)C(C)(C)C)cc1 (stereo unspecified),?,?,13µM*,.,?,-17%
O=C(CN(Cc1ccccc1)C(=O)CCl)c1cccc(Br)c1,25µM*,21µM*,-106%,22µM*,?,16µM*
COC[C@H](c1ccc(C(F)(F)F)cc1)N1CCN(C2(C)CCN(C(=O)c3c(C)ncnc3C)CC2)C[C@H]1C,i,.,.,.,.,.
COc1cc(Nc2ncc3c(n2)CCN(C(=O)Nc2ccc(C(C)C)cc2)C3)cc(OC)c1OC,i,21µM*,-22%,?,?,18µM*
CCOc1ccc(CCN2C(=O)C(=O)N([C@@H](Cc3ccccc3)CN3CCC[C@H]3CN3C(=O)C(=O)NC[C@@H]3Cc3ccccc3)C[C@@H]2Cc2ccccc2)cc1,28µM*,?,.,?,.,?
COC(=O)c1ccc2c(c1)N(CC(=O)Nc1cccc(Cl)c1C)C(=O)c1ccccc1S2,i,.,-1%,2%,-10%,.
Cc1cccc(C(=O)NNC(=O)c2ccc(Cl)cc2)c1O,i,-21%,-21%,-17%,18%,-19%
Cc1cc(Nc2cccc(F)c2)nc(-c2ccccc2O)n1,i,?,11µM*,-19%,?,?
CCOc1ccccc1C(=O)NCc1ccc2c(c1)CCN2C(C)=O,.,.,2%,.,1%,.
Cc1c(CCOC(=O)C23CC4CC(CC(C4)C2)C3)sc[n+]1Cc1ccccc1,i,6%,28%,-17%,10%,3%
O=C(O)C#CC(=O)O,.,.,-20%,.,?,.
CN1/C(=C\C(=O)COC(=O)c2ccco2)C(C)(C)c2ccccc21,i,-1%,-24%,-36%,-24%,6%
